PubChem BioAssay (NCI)
About 83,000 compounds went through this panel and 20% of them were active in at least one assay; those are over-represented in the sample as a whole.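 A percent growth of 40 corresponds to 60% growth inhibition; 0 means no net growth; -100 means all cells died. Active threshold: below 10.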 Unmarked numbers belong to inactive results. Active and inactive are the calls of the source.

Assays:
Experiment in all cases: NCI-60 one-dose screen, 48 h (100 = growth as untreated, 0 = no growth, -100 = all killed)
Conditions in all cases: 10 µM
RPMI-8226 leukemia = test system: RPMI-8226 leukemia
OVCAR-8 ovarian = test system: OVCAR-8 ovarian
OVCAR-5 ovarian = test system: OVCAR-5 ovarian
OVCAR-4 ovarian = test system: OVCAR-4 ovarian
SK-OV-3 ovarian = test system: SK-OV-3 ovarian
IGROV1 ovarian = test system: IGROV1 ovarian
OVCAR-3 ovarian = test system: OVCAR-3 ovarian
HS 578T breast = test system: HS 578T breast
NCI/ADR-RES ovarian = test system: NCI/ADR-RES ovarian

SMILES	growth (RPMI-8226 leukemia)	growth (OVCAR-8 ovarian)	growth (OVCAR-5 ovarian)	growth (OVCAR-4 ovarian)	growth (SK-OV-3 ovarian)	growth (IGROV1 ovarian)	growth (OVCAR-3 ovarian)	growth (HS 578T breast)	growth (NCI/ADR-RES ovarian)
Cc1ccc(-c2nc3ccc(C(=O)N=Nc4c(O)[nH]c5ccc([N+](=O)[O-])cc45)cc3[nH]2)cc1	104%	75.3%	101%	55.2%	78.9%	89.2%	21.9%	74.6%	103%
CCCCSc1nc(Nc2ccc(/C(C)=N/NC(N)=S)cc2)c(C#N)c(-c2ccc(F)cc2)n1	58.2%	7.66% (active)	64.4%	16.3%	78.4%	49.6%	35.4%	28.8%	37.5%
O=C(c1ccc(O)cc1)C1[C@H](c2ccc(Br)cc2)[C@@H](c2ccccc2)NC12C(=O)Nc1ccc(Br)cc12 (some centres undefined)	1.12% (active)	12%	-4.82% (active)	14.3%	13.2%	-6.01% (active)	-38.9% (active)	-6.2% (active)	-2.8% (active)
Nc1cccnc1/C=N/NC(=S)NCCNC(=O)c1ccc(-n2nc(-c3ccccc3O)nc2-c2ccccc2O)cc1	-3.08% (active)	14.6%	26.3%	22.1%	17.1%	12.5%	39.6%	34.6%	67.4%
CCCn1c(=O)c2[nH]c(-c3ccc(OCc4nc5ccccc5[nH]4)cc3)nc2n(CCC)c1=O	40%	27.6%	92.2%	3.46% (active)	40.3%	39.8%	26.8%	-17.8% (active)	66.3%
Cn1c(O)c(N=Nc2nc(-c3cc4ccccc4oc3=O)cs2)c2cc(Br)ccc21	96.6%	79.2%	86.5%	80.9%	57.7%	64.2%	96.4%	17.5%	68.4%
COc1ccccc1NCc1ccc(CO)n1-c1ccc(C)cc1	85.8%	101%	111%	97.7%	81.5%	91.5%	95.6%	98%	95.9%
COc1cccc2nc(Nc3ccc(F)c(NC(=O)c4ccc(CN5CCN(C)CC5)c(C(F)(F)F)c4)c3)ccc12	-43.9% (active)	30.9%	72.5%	32.6%	53.8%	29.3%	-33.3% (active)	6.57% (active)	-3.12% (active)
Cc1ccc(CSc2nc(-c3ccc(F)cc3)c(C#N)c(=O)[nH]2)cc1	91.5%	97.8%	99%	96.5%	105%	113%	102%	105%	95.9%
Cc1cc(C)cc(Oc2cccc(-c3c(C)nnn3C3CCN(CCN(C)C)CC3)n2)c1	-12.1% (active)	35.9%	58%	38.9%	9.31% (active)	36.2%	38%	5.31% (active)	32.4%
CN1CCN(c2ccc(Nc3nc(NCCCNC(=O)c4ccccc4)c4sccc4n3)cc2)CC1	14.8%	55.9%	88.4%	77.9%	113%	94.9%	78.5%	78.8%	82.3%
CC(=O)Nc1ccc(-c2cn(-c3cccc(C(=O)Nc4cc(C(F)(F)F)cc(C(F)(F)F)c4)c3)nn2)cn1	-43.7% (active)	-32.8% (active)	-10.6% (active)	-24.6% (active)	-21.1% (active)	-38.4% (active)	-30.9% (active)	-9.63% (active)	1.76% (active)
O=C(CSc1nnc(-c2ccc3nc(-c4ccc(Cl)cc4)[nH]c3c2)o1)Nc1ccc(Br)cc1	0.539% (active)	-43.5% (active)	39.5%	16.4%	60.2%	23.2%	-15.9% (active)	-16.5% (active)	10.9%
CCOC(=O)C1NN(c2ccc(S(N)(=O)=O)cc2)c2nc3nc(-c4cccs4)cc(-c4cccs4)c3c(=O)n21 (centres undefined)	77.9%	86.7%	100%	70.2%	93.6%	104%	89.9%	8.11% (active)	88.6%
N[C@@H](CSSC[C@H](N)C(=O)Nc1ccc(OCC2CCCC2)cc1)C(=O)Nc1ccc(OCC2CCCC2)cc1	-57.3% (active)	-59.8% (active)	-100% (active)	-96.9% (active)	-97.9% (active)	-92.1% (active)	-86.5% (active)	-61.7% (active)	-77.2% (active)
COc1ccc(-c2nc(-c3ccccc3)c(-c3ccccc3)n2-c2ccc(S(=O)(=O)Nc3ncccn3)cc2)cc1OC	60.3%	90.2%	82.8%	87%	95%	85.5%	90.1%	50.9%	96.7%
CN1CCN(Cc2ccc(C(=O)Nc3cccc(Nc4ccc5cc(O)ccc5n4)c3)cc2C(F)(F)F)CC1	-51.3% (active)	4.28% (active)	-25% (active)	6.75% (active)	26.3%	-37.8% (active)	-58.9% (active)	-2.79% (active)	28.6%
C=C[C@H]1[C@H](O[C@@H]2OC(CO)[C@@H](O)[C@H](O)C2OC(=O)c2c(O)cc(O)cc2-c2cccc(O)c2)OC=C2C(=O)OCC[C@H]21 (some centres undefined)	106%	102%	100%	108%	95.7%	101%	112%	99.7%	102%
O=C(Nc1nc2ccc([N+](=O)[O-])cc2s1)Nc1cc(Cl)ccc1I	-40.9% (active)	-13.6% (active)	15.1%	0.91% (active)	-9.56% (active)	13.8%	-21.2% (active)	-21.5% (active)	-34.5% (active)
CC(=C(c1ccc(OCCN2CCCCCC2)cc1)c1ccc(OCCN2CCCCCC2)cc1)c1ccc(Cl)cc1	-63.6% (active)	-95.3% (active)	-100% (active)	-96.3% (active)	-100% (active)	-94.1% (active)	-92.6% (active)	-48% (active)	-97.7% (active)
C=C1CCC2C3(C)COC(c4c(F)cccc4F)OC3CCC2(C)C1CC(O)C1=CCOC1=O (centres undefined)	12.6%	7.07% (active)	82.9%	60.2%	100%	59.3%	38.2%	76.1%	11.6%
CC(=O)NCC1=C(C)C=C2C(=O)[C@](C)(O)C3(CC3)C(C)=C21	82.7%	-63.6% (active)	-28.8% (active)	-53% (active)	-58.5% (active)	-39.3% (active)	-19.9% (active)	-37.4% (active)	-46.1% (active)
O=C1Nc2cc(Cl)ccc2/C1=C/c1cccc(OCc2ccccc2)c1	-34.7% (active)	-65% (active)	11.9%	36.7%	32%	11.1%	-5.96% (active)	-2.85% (active)	-22.2% (active)
Cc1ccc(-c2ccc(SCC(=O)Nc3ccc(Cl)c(C(F)(F)F)c3)nn2)cc1	19.7%	1.56% (active)	39.1%	62.4%	46.6%	30.1%	2.46% (active)	15.7%	-23.5% (active)
C=CC(=O)Nc1ccc(C(=O)/C=C/c2ccc(N(C)CCF)cc2)c(O)c1	3.47% (active)	-45.8% (active)	-49.3% (active)	19.8%	3.61% (active)	-53.5% (active)	-69% (active)	19.7%	0.782% (active)
Cc1ccc(NCC(=O)Nn2c(COc3ccccc3)nc3ccccc3c2=O)cc1	85.9%	60.1%	92.3%	25.4%	52.8%	82.4%	75.4%	66.1%	72.6%
